Measurements as given in PubChem BioAssay (NCI).
About 83,000 compounds went through this panel and 20% of them were active in at least one assay; those are over-represented in the sample as a whole.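 Growth was measured after 48 h exposure to one concentration of compound in 96-well plates. Values under 10 count as active.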 Calls of active or inactive are those of the source.

Assays:
Test in all cases: NCI-60 one-dose screen, 48 h (100 = growth as untreated, 0 = no growth, -100 = all killed)
Settings in all cases: 10 µM unless noted
[1] = tested on: NCI-H23 lung
[2] = tested on: NCI-H226 lung
[3] = tested on: NCI-H322M lung
[4] = tested on: HOP-62 NSCLC
[5] = tested on: HOP-92 NSCLC
[6] = tested on: NCI-H522 lung
[7] = tested on: A549/ATCC NSCLC
[8] = tested on: 786-0 renal
[9] = tested on: COLO 205 colon

Measured: growth

CCOC(=O)c1cnc2c(OC)ccc(OC)c2c1Cl
inactive: [1] 110% | [2] 113% | [3] 120% | [4] 101% | [5] 98.5% | [6] 120% | [7] 97.3% | [8] 117% | [9] 117%

Cc1ccc(-c2nc3c(N=Nc4ccc(S(N)(=O)=O)cc4)c(N)nn3c(N)c2C#N)cc1
inactive: [1] 43.9% | [2] 65% | [3] 66.1% | [4] 42.6% | [5] 19.6% | [6] 28.7% | [7] 63.1% | [8] 64.5% | [9] 14.5%

O=C(NCCNc1nccc(-c2c(-c3cccc(O)c3)nc3sccn23)n1)c1ccccc1O
inactive: [1] 57.4% | [2] 80.5% | [3] 72.3% | [4] 114% | [5] 59.9% | [6] 29% | [7] 43.3% | [8] 64.6% | [9] 66.5%

O=c1nc(N2CCOCC2)oc2c(-c3cccc4ccccc34)cccc12
inactive: [1] 89.3% | [2] 66.6% | [3] 90.8% | [4] 80.8% | [5] 60.1% | [7] 85.6% | [8] 74.4% | [9] 103%

CCOC(=O)C1=C(N)Oc2cc(OC)ccc2C1c1ccc(F)c(F)c1 (stereo not drawn)
active: [6] -6.42%
inactive: [1] 45.1% | [2] 68% | [3] 46.8% | [4] 37.7% | [5] 73.6% | [7] 42.1% | [8] 33.1% | [9] 25.2%

COc1ccc(NC(=O)COCCOCCNC[C@@H]2C(=O)O[C@H]3[C@H]2CC/C(COC(=O)OC/C2=C/CC[C@@]4(C)O[C@H]4[C@H]4OC(=O)[C@@H](CN(C)C)[C@@H]4CC2)=C\CC[C@@]2(C)O[C@@H]32)c(O)c1C(N)=O
active: [5] -26.6% | [6] -75.7% | [8] -26.1% | [9] -27.9%
inactive: [1] 81.8% | [2] 49.9% | [3] 102% | [4] 93.9% | [7] 72.9%

Cc1ccccc1C[P+](c1ccccc1)(c1ccccc1)c1ccccc1
active: [5] -7.58% | [6] 0.342% | [9] 9.84%
inactive: [1] 11.6% | [2] 32.9% | [3] 57.7% | [4] 32.4% | [7] 29.9% | [8] 40.7%

COc1ccc(-c2nnc(SCC(=O)N3CCN(c4cc5c(cc4F)c(=O)c(C(=O)O)cn5C4CC4)CC3)o2)cc1OC
inactive: [1] 101% | [2] 103% | [3] 96.2% | [4] 67% | [5] 51.6% | [6] 88.6% | [7] 101% | [8] 69.3% | [9] 74.1%

COC(=O)c1ccc(NC(N)=NCC(C)(C)COc2ccc(C(F)(F)F)cc2)nc1
inactive: [1] 33.6% | [2] 50.7% | [3] 65.9% | [4] 76.6% | [6] 37.2% | [7] 56.1% | [8] 70.9%
active: [9] -76.7%

COc1ccc(/C=C/C(=O)c2ccc(Oc3ncnc4ccccc34)cc2)cc1OC
inactive: [1] 81.9% | [2] 80.2% | [3] 76.1% | [4] 87.7% | [5] 84.6% | [6] 53.5% | [7] 59.2% | [8] 82.4% | [9] 85.4%

Nc1ncc(-c2ccc3ncnc(Nc4ccc(F)c(Cl)c4)c3c2)cn1
inactive: [1] 56.2% | [2] 55.5% | [3] 33% | [4] 57.5% | [5] 31.9% | [6] 42.9% | [7] 34.6% | [9] 32.3%
active: [8] 6.18%

COc1cc(C(=O)C[n+]2ccccc2)ccc1OC(C)=O
inactive: [1] 106% | [2] 96.3% | [3] 106% | [4] 94.6% | [5] 91.5% | [6] 98% | [7] 98.3% | [8] 90.9% | [9] 104%

O=C(O)c1cn(C2CC2)c2cc(N3CCN(C(=O)CSc4nc(NS(=O)(=O)c5ccccc5)cc(=O)[nH]4)CC3)c(F)cc2c1=O
inactive: [1] 94.3% | [2] 96.2% | [3] 92.5% | [4] 116% | [5] 106% | [6] 95.6% | [7] 110% | [8] 111% | [9] 109%

O=C(NOC1OC(CO)C(O)C(O)C1O)Nc1ccccc1 (stereo not drawn)
inactive: [1] 104% | [2] 90.5% | [3] 101% | [4] 93.2% | [5] 91.1% | [6] 84.9% | [7] 106% | [8] 107% | [9] 95.8%

CN(C)CC/C=C1\c2ccccc2Sc2ccc(Cl)cc21
inactive: [1] 80% | [2] 102% | [3] 72.1% | [4] 75.6% | [5] 36.7% | [6] 67.5% | [7] 74.9% | [8] 58.2%
active: [9] -40.1%

Nc1nccc(=S)[nH]1
inactive: [1] 92.7% | [2] 103% | [3] 101% | [4] 100% | [5] 110% | [6] 63.2% | [7] 74.3% | [8] 99.7% | [9] 127%

O=C(Nc1cccc(-n2ccc3c(NC(=O)c4ccccc4)nccc32)c1)Nc1cc(C(F)(F)F)cc(C(F)(F)F)c1
inactive: [2] 26.3% | [3] 46% | [4] 35.6% | [8] 13.4%
active: [1] 3.76% | [5] -13% | [6] -46.5% | [7] 7.57% | [9] -36.3%

CC(NCCC(c1ccccc1)c1ccccc1)c1ccccc1 (stereo not drawn)
inactive: [1] 82% | [2] 87.6% | [3] 69.8% | [4] 97.8% | [5] 43.3% | [6] 74.8% | [7] 80.7% | [8] 73.4%
active: [9] -54.9%

Nc1nc(-c2cc3c(cc2Cl)NC(=O)/C3=C/c2ccccc2)cs1
inactive: [1] 56.5% | [2] 71.8% | [3] 70.1% | [4] 78.6% | [6] 27.5% | [7] 61.5% | [8] 83.9% | [9] 81.3%
